From PubChem BioAssay AID1159580 (chemical genetic matrix, 2015)
Values joined by “and” are separate entries in the source; they are usually repeats but may differ in a detail not shown here. Identical values can stand only once. Hit rate of the full screen: of about 5,500 compounds, about 2,000 (36%) were called active. About 18% were inconclusive and are not listed. Rule as the data show it: active = normalized growth mostly below about 0.91 (no sharp cut-off); inconclusive = no clear call, values can overlap the other calls; inactive = mostly above about 0.92. This is one part of the list.

Test: chemical genetic growth profiling, strain panel (AID 1159580);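 also: tested at 20 µM; growth read once vehicle control cultures reached saturation at 30 °C; 1 = growth at the plate median or of vehicle wells; lower values mean less growth of the strain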
Conditions: S. cerevisiae deletion strains, growth OD

Measured: normalized growth

CCN(CC)C(=S)SSC(=S)N(CC)CC
inactive: locus YDR363W, strain ESC2, hits give low values 0.997
active: locus YAL013W, strain DEP1, hits give low values 0.0629 and 0.897 | locus YAL021C, strain ccr4, hits give low values 0.0672 | locus YAL026C, strain drs2, hits give low values 0.0682 | locus YAL030W, strain snc1, hits give low values 0.0564 | locus YAL040C, strain CLN3, hits give low values 0.308 | locus YBL061C, strain skt5, hits give low values 0.062 | locus YBR009C, strain hhf1, hits give low values 0.0652 | locus YBR021W, strain FUR4, hits give low values 0.0934 | locus YBR023C, strain chs3, hits give low values 0.0638 | locus YBR171W, strain sec66, hits give low values 0.0771 | locus YBR229C, strain ROT2, hits give low values 0.426 | locus YBR231C, strain swc5, hits give low values 0.0656 | locus YBR279W, strain paf1, hits give low values 0.063 | locus YCL011C, strain gbp2, hits give low values 0.0576 | locus YCL016C, strain dcc1, hits give low values 0.065 | locus YCL029C, strain bik1, hits give low values 0.135 | locus YCL061C, strain MRC1 (second series), hits give low values 0.936 | locus YCL061C, strain MRC1, hits give low values 0.0667 | locus YCL069W, strain vba3, hits give low values 0.0629 | locus YCR088W, strain abp1, hits give low values 0.062 | locus YDL005C, strain med2, hits give low values 0.0753 | locus YDL035C, strain GPR1, hits give low values 0.0484 | locus YDL040C, strain nat1, hits give low values 0.0568 | locus YDL074C, strain BRE1, hits give low values 0.0817 | locus YDL101C, strain DUN1, hits give low values 0.068 | locus YDL134C, strain PPH21, hits give low values 0.0516 | locus YDL185W, strain tfp1, hits give low values 0.788 | locus YDL192W, strain arf1, hits give low values 0.0621 | locus YDR001C, strain nth1, hits give low values 0.0666 | locus YDR069C, strain doa4, hits give low values 0.0647 | locus YDR101C, strain arx1, hits give low values 0.101 | locus YDR137W, strain rgp1, hits give low values 0.0968 | locus YDR150W, strain NUM1, hits give low values 0.0605 | locus YDR159W, strain sac3, hits give low values 0.0932 | locus YDR162C, strain NBP2, hits give low values 0.0518 | locus YDR195W, strain ref2 0.121 | locus YDR297W, strain sur2, hits give low values 0.0658 | locus YDR318W, strain mcm21, hits give low values 0.0632 | locus YDR334W, strain swr1, hits give low values 0.066 | locus YDR335W, strain msn5, hits give low values 0.0613 | locus YDR388W, hits give low values 0.0574 | locus YDR392W, strain spt3, hits give low values 0.103 | locus YDR502C, strain sam2, hits give low values 0.0592 | locus YEL003W, strain gim4, hits give low values 0.0548 | locus YEL037C, strain rad23, hits give low values 0.0581 | locus YEL061C, strain CIN8 (second series), hits give low values 0.0638 | locus YEL061C, strain CIN8, hits give low values 0.0531 | locus YER015W, strain faa2, hits give low values 0.0589 | locus YER016W, strain bim1, hits give low values 0.0621 | locus YER110C, hits give low values 0.0748 | locus YER111C, strain swi4, hits give low values 0.0842 | locus YER155C, strain BEM2 (second series), hits give low values 0.092 | locus YER155C, strain BEM2, hits give low values 0.0787 | locus YER167W, strain BCK2, hits give low values 0.0526 | locus YFR010W, strain ubp6, hits give low values 0.0704 | locus YGL078C, strain dbp3, hits give low values 0.0558 | locus YGL086W, strain mad1, hits give low values 0.0539 | locus YGL167C, strain pmr1, hits give low values 0.0736 | locus YGL173C, strain kem1, hits give low values 0.0686 | locus YGL227W, strain vid30, hits give low values 0.0649 | locus YGL240W, strain doc1, hits give low values 0.0818 | locus YGL248W, strain PDE1, hits give low values 0.0479 | locus YGL253W, strain hxk2, hits give low values 0.0556 | locus YGR078C, strain PAC10, hits give low values 0.0528 | locus YGR135W, strain pre9, hits give low values 0.0614 | locus YGR229C, strain SMI1, hits give low values 0.0585 and 0.186 | locus YGR252W, strain gcn5, hits give low values 0.111 | locus YHR013C, strain ard1, hits give low values 0.114 | locus YHR027C, strain rpn1, hits give low values 0.0617 | locus YHR030C, strain SLT2, hits give low values 0.0521 and 0.114 | locus YHR079C, strain IRE1 (second series), hits give low values 0.0828 | locus YHR079C, strain IRE1, hits give low values 0.111 | locus YHR094C, strain hxt1, hits give low values 0.0606 | locus YHR129C, strain ARP1, hits give low values 0.0581 | locus YHR142W, strain chs7, hits give low values 0.0762 | locus YHR200W, strain rpn10, hits give low values 0.0631 | locus YIL066C, strain RNR3, hits give low values 0.0508 | locus YIL073C, strain SPO22, hits give low values 0.104 | locus YIL125W, strain kgd1, hits give low values 0.0593 | locus YIR030C, strain dcg1, hits give low values 0.0587 | locus YJL092W, strain hpr5, hits give low values 0.0611 | locus YJL095W, strain BCK1 (second series), hits give low values 0.0583 | locus YJL095W, strain BCK1, hits give low values 0.0582 and 0.114 | locus YJL115W, strain asf1, hits give low values 0.0765 | locus YJL129C, strain trk1, hits give low values 0.0869 | locus YJL134W, strain LCB3, hits give low values 0.0503 | locus YJL154C, strain vps35, hits give low values 0.0608 | locus YJL164C, strain tpk1, hits give low values 0.0649 | locus YJL166W, strain qcr8, hits give low values 0.0615 | locus YJL168C, strain set2, hits give low values 0.0602 | locus YJL187C, strain SWE1 (second series), hits give low values 0.102 | locus YJL187C, strain SWE1, hits give low values 0.0577 | locus YJR043C, strain POL32, hits give low values 0.0598 | locus YJR066W, strain TOR1, hits give low values 0.00329
